The list is not random: actives were taken first. Their share in the collection is about 4.1%.
GDH-TPI counter – counter-screen for M. tuberculosis FBA inhibitors: GDH-TPI coupled enzymes; inhibition, % at 4.8 µM; GDH-TPI coupled enzyme counterscreen, NADH absorbance; actives 1.2% (n = 360,000); in the data active = inhibition above about 30%
Mtb FBA inh – inhibits M. tuberculosis FBA enzyme | P9WQA3 | actives 2.3% (n = 360,000) | AID 588726 | purified M. tuberculosis FBA, fluorescence read-out | inhibition, % at 1 µM; in the data active = inhibition above about 27%
Rv3671c protease – inhibits the M. tuberculosis serine protease Rv3671c; P9WHR9; inhibition, % at 5.96 µM; actives 0.048% (n = 320,000); AID 2606; in the data active = inhibition above about 38%;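 note: extracellular domain of Rv3671c used as enzyme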
RecA splice inh – inhibitors of M. tuberculosis RecA intein splicing. actives 0.75% (n = 290,000). cell-free RecA intein splicing, fluorescence. inhibition, % (test concentration not listed). P9WHJ3. AID 2221; in the data active = inhibition above about 30%
Vc quorum ag – induces V. cholerae light production without autoinducers; V. cholerae BH1578 lux reporter, luminescence, 6 h; activation, % at 18.7 µM; actives 0.16% (n = 350,000); in the data active = activation mostly above about 9.7%, no sharp cut-off
Mtb UGM inh – blocks M. tuberculosis UGM enzyme | P9WIQ1 | purified UGM, fluorescence polarization probe displacement | inhibition, % at 10 µM | actives 0.06% (n = 320,000); in the data active = inhibition above about 10%, passing the limit was not always enough
Target sequence (P9WIQ1 whole entry, looked up): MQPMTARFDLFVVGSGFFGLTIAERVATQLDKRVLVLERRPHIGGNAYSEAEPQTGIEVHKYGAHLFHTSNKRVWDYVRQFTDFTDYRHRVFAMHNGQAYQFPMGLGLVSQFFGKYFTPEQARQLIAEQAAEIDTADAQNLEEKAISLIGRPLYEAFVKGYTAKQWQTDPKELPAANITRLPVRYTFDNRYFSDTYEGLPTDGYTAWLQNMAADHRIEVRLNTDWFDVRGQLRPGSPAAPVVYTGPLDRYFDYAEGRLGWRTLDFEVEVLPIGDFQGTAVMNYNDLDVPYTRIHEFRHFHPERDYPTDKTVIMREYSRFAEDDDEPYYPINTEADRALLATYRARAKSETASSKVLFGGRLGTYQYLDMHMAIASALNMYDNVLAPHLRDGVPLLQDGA
A number is an active result; n = inactive; x = no result shown; + = active, no number.

SMILES | GDH-TPI counter | Mtb FBA inh | Rv3671c protease | RecA splice inh | Vc quorum ag | Mtb UGM inh
COc1cc2c(cc1OC)C(C)=NCC2 | n | + | n | n | n | n
COc1ccc(C(=O)C(CN2CCOCC2)c2ccccc2)cc1 (centres undefined) | n | n | n | n | n | n
C[C@@H]1CN([C@H](C)CO)C(=O)CCCn2nncc2CO[C@H]1CN(C)Cc1ccncc1 | n | n | x | x | n | x
Cc1[nH]c2ccccc2c1/C=N/n1cnnc1 | n | n | n | n | n | n
CCCOc1ccc2oc(=O)c3c(c2c1)CCCN3C(=O)CN1CCN(C(=O)c2ccco2)CC1 | x | x | n | n | x | n
CCCCn1c(N)c(N(CC(C)C)C(=O)COC(=O)c2ccccc2NCCO)c(=O)[nH]c1=O | n | 125.0 | n | n | n | n
CSc1ccc(/C=C2\CCn3c2nc2cc(C(=O)O)ccc2c3=O)cc1 | 63 | n | n | n | n | n
O=C(CNc1n[nH]c(=O)[nH]c1=O)N/N=C/c1ccccc1 | x | x | n | n | x | n
COC(=O)c1cc2c(C)nn(-c3ccccc3)c2s1 | n | 34.6 | n | n | n | n
Cc1c(Cl)cnc(NC(=O)COC(=O)c2cccc(S(=O)(=O)N3CCOCC3)c2)c1Cl | n | n | x | x | n | x
O=C(O)CNc1nc(NCc2ccc(Cl)cc2)ccc1[N+](=O)[O-] | n | n | x | x | n | x
COc1ccc(CCNC(=O)C2CCN(C(=O)c3ccccc3)CC2)cc1 | x | x | n | n | x | n
CS(=O)(=O)c1ccc(CNC(=O)C2(C(F)(F)F)C/C(=C\Cc3ccccc3)CCCO2)cc1 (centres undefined) | n | n | n | n | n | n
CO/N=C1\CCn2c1c(C)c1ccccc12 | 31.4 | n | n | n | n | n
Cc1cc(C(=O)CCl)c(C)n1CCc1ccccc1 | x | x | n | 40 | x | n
CCC(c1nnnn1Cc1ccc(F)cc1)N(CCCO)Cc1cc2cc3c(cc2[nH]c1=O)OCO3 (centres undefined) | 34.8 | n | n | n | n | n
O=c1oc2ccccc2cc1-c1nc2ccccc2o1 | 59.5 | + | n | n | n | n
CCCn1c(O)c(N=NC(=O)c2ccco2)c2ccccc21 | 32.6 | n | n | n | n | n
COc1ccc(/C=C/C(=O)N(c2ccccn2)C2CCCCC2)cc1OC | 82.8 | n | n | n | n | n
COc1ccc2oc(C(=O)OCC(=O)Nc3cc(S(=O)(=O)N4CCOCC4)ccc3OC)c(C)c2c1 | n | n | n | n | n | n
O=C1NC(=O)/C(=C/c2ccccc2OCc2ccccc2)S1 | 31.7 | n | n | n | n | n
CC(C)c1ccc(NC(=O)C2Cc3c(-c4ccc5c(c4)OCO5)ccnc3O2)cc1 (centres undefined) | n | n | x | x | n | x
COc1ccccc1/C=N/NC(=O)c1nnn(-c2nonc2N)c1-c1cccs1 | 43 | n | n | n | n | n
CC(=O)Cc1nsc(NC(=O)c2oc(-c3ccccc3Cl)cc2C)n1 | 56 | n | n | n | n | n
O=C(CC[C@H]1O[C@@H](n2cnc3c(NC(=O)c4ccccc4)ncnc32)[C@H](O)[C@@H]1O)NCCCN1CCCC1=O | x | n | x | x | x | x
SMILES | GDH-TPI counter | Mtb FBA inh | Rv3671c protease | RecA splice inh | Vc quorum ag | Mtb UGM inh
Cc1cc(NS(=O)(=O)Cc2ccccc2)no1 | n | n | n | n | n | n
COc1nc(-c2ccccc2)cc(-c2ccc(OC)c(OC)c2)n1 | 36.0 | n | n | n | n | n
CC1(C(=O)NS(=O)(=O)c2ccccc2)CCN1C(=O)c1ccccc1CCc1ccccc1 (centres undefined) | n | n | x | x | n | x
COc1ccc(/C=C/C(=O)Nc2ccccc2C(=O)O)cc1OC | 47 | n | n | n | n | n
CCOC(=O)c1cnn2c(C)cc(-c3ccc(F)cc3)nc12 | n | 60 | n | n | n | n
N#CC1=C(N)Oc2cc3ccccc3cc2C1c1cccnc1 (centres undefined) | n | n | n | n | n | n
CN1N=C(C(=O)N=c2sc3ccccc3n2C)CCC1=O | 49 | n | x | x | n | x
COc1ccc(NC(=O)CN(C)C(=O)c2cc(-c3ccccc3)nc3ccccc23)cc1 | n | n | n | n | n | n
COc1cc(C(C#N)N2CCC(c3ccccc3)=N2)ccc1O (centres undefined) | 36 | n | n | n | n | n
CCC(C)NC(=O)Cn1cnc2sc(C)c(S(=O)(=O)N3CCN(c4ncccn4)CC3)c2c1=O (centres undefined) | n | n | n | n | n | n
Cc1cccc(/C=N/Nc2cc(N3CCOCC3)nc(N3CCOCC3)n2)c1 | n | n | n | n | n | n
N#C/C(=C\c1c(N2CCCCC2)nc2ccccn2c1=O)C(=O)NC1CCS(=O)(=O)C1 (centres undefined) | n | n | n | n | n | n
C[C@H]1CN([C@@H](C)CO)C(=O)CCCn2nncc2CO[C@@H]1CN(C)C(=O)c1ccccc1 | n | n | x | x | n | x
CC(=O)Nc1nc2cc3c(cc2s1)OCCO3 | n | n | n | n | n | n
COc1ccc(/C=C2\CCn3c2nc2cc(C(=O)O)ccc2c3=O)cc1O | 51 | n | n | n | n | x
NS(=O)(=O)c1ccc(-c2ccc(/C=N/Nc3ccc(C(=O)O)cc3)o2)cc1 | 34 | n | n | n | n | n
O=C(O)c1cnc2[nH]c3ccccc3n2c1=O | 36 | 176 | n | n | n | n
Cc1ccc(/C=C2/C(=N)N3N=C(CC(=O)N4CCCC4)SC3=NC2=O)o1 | 32.8 | n | n | n | n | n
CC(OC(=O)CCN=C1NS(=O)(=O)c2ccccc21)C(=O)Nc1ccc(F)cc1 (centres undefined) | n | n | n | n | n | n
Cn1cc(C(=O)N/N=C/c2ccc3c(c2)OCO3)c2ccccc21 | 33.7 | n | n | n | n | n
O=C(C[n+]1cccc2ccccc21)c1ccc(Cl)cc1 | n | 125 | n | n | n | n
CCCCNC(=O)CCc1c(C)nc2c(c(C)nn2-c2ccccc2)c1C | n | n | x | n | n | n
CCOC(=O)[C@@H]1[C@H]2COc3cc(OC)ccc3[C@H]2N2C(=O)N(c3ccc(Br)cc3)C(=O)[C@]12C | n | n | n | x | n | n
COc1cc(F)ccc1-c1cc(C(=O)Nc2ccc(NC(C)=O)cc2)[nH]n1 | n | n | x | x | n | x
CCc1ccc(-c2cc3c(=O)n(CC(=O)NCCN4CCCCC4C)nc(C)n3n2)cc1 (centres undefined) | n | n | n | n | n | n
SMILES | GDH-TPI counter | Mtb FBA inh | Rv3671c protease | RecA splice inh | Vc quorum ag | Mtb UGM inh
N/C(=N\N=C\c1ccco1)SC1CC(=O)N(c2ccc(C(=O)O)cc2)C1=O (centres undefined) | 45.0 | n | n | n | n | n
Cc1cccc(N(CC(=O)N/N=C/c2cc([N+](=O)[O-])ccc2Cl)S(C)(=O)=O)c1C | n | 34.0 | n | n | n | x
COCCN1C=C(C(=O)OC)C(c2ccccc2C(F)(F)F)C(C(=O)OC)=C1 | n | 154.9 | n | n | n | n
CC(CNC(=O)CCS(=O)(=O)c1ccc2c(c1)NC(=O)CO2)c1ccccc1 (centres undefined) | n | n | n | n | n | n
O=C(Nc1cccc2ccccc12)ON=C1CCCCC1 | n | 116 | x | x | n | x
Cc1noc(/C=C/N(C)C)c1S(=O)(=O)N1CCCC(C(=O)NCc2ccc(Cl)cc2)C1 (centres undefined) | 56.0 | n | n | x | n | n
CCOC(=O)c1ccc(Nc2c(OCC)c(=O)c2=O)cc1 | 35 | n | n | n | n | n
COc1ccccc1NC(=O)N(C)C[C@@H]1OCc2cnnn2CCCC(=O)N([C@@H](C)CO)C[C@@H]1C | n | n | x | x | n | x
C[C@H]1CN([C@@H](C)CO)C(=O)CCCn2cc(nn2)CO[C@@H]1CN(C)S(=O)(=O)c1ccc(Oc2ccccc2)nc1 | n | n | x | x | n | x
COc1ccc(Nc2cc3n(c(=O)n2)CCc2cc(OC)c(OC)cc2-3)c(C)c1 | 33 | n | n | n | n | n

Screens: PubChem, several laboratories
